Laboratory results: PubChem BioAssay (EPA / NIEHS)
Records with an inconclusive call do not appear. The source made the active and inactive calls. Rule for the calls: active = hit-call score of the fitted dose curve at least 0.9, where 1 is the maximum; inconclusive = response in the unintended direction; inactive = score below 0.9.

Tested on: not listed separately
Experiment: Tanguay_ZF_120hpf_NC_legacy: (Legacy) Oregon State University Tanguay Lab 120 Hour Post-fertilization zebrafish Assay for Notochord and Tail Malformation (AID 2283656)
Method in brief: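 Dechorionated 5D zebrafish, 1/well from 6 hpf; static exposure to 120 hpf, 28C, sealed, dark; final DMSO 0.64% v/v. NC scored binary (present/absent); dead embryos not scored. Fit vs DMSO baseline, gain direction.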

Compound	outcome	AC50
CCCCOC(=O)c1ccccc1	inactive	–
COCc1nnc(-c2ccc[n+]([O-])c2)n1-c1c(Cl)c(Cl)cc2[nH]c(=O)c(=O)[nH]c12	inactive	–
CCCCC(CC)C(=O)OCCOCCOCCOC(=O)C(CC)CCCC (centres undefined)	inactive	–
OCc1ccccc1	inactive	–
CCOc1ccc2[nH]cc(C(=O)NCc3ccccc3)c(=O)c2n1	inactive	–
Cc1nccn1-c1ccc(Sc2cccc(C3(C(N)=O)CCOCC3)c2)cc1	inactive	–
CCCCCCCCCC	inactive	–
CCCCN1C(=O)[C@@H]([C@H](O)C2CCCCC2)NC(=O)C12CCN(Cc1ccc(Oc3ccc(C(=O)O)cc3)cc1)CC2	inactive	–
O=S(=O)(O)c1ccc(N=Nc2c(O)ccc3cc(S(=O)(=O)O)ccc23)cc1	inactive	–
Cn1cc[nH]c1=S	inactive	–
c1ccc(C(O[C@@H]2CCCN(CCc3ccc4c(c3)OCO4)C2)c2ccccc2)cc1	inactive	–
CCCCCCCC/C=C\CCCCCCCC(=O)OC[C@@H](O)[C@H]1OC[C@H](O)[C@H]1O	inactive	–
Cc1nc(-c2ccccn2)ncc1C(=O)Nn1cc(C)c2cc(F)ccc21	inactive	–
OC(Cn1cncn1)(Cn1cncn1)c1ccc(F)cc1F	inactive	–
COc1cc2c(c(OC)c1OC)-c1ccc(OC)c(=O)cc1[C@@H](NC(C)=O)CC2	inactive	–
CC(C)CC(C)O (centres undefined)	inactive	–
CC[C@H](C)C(=O)O[C@H]1C[C@H](O)C=C2C=C[C@H](C)[C@H](CC[C@@H](O)C[C@@H](O)CC(=O)O)[C@H]21	inactive	–
CCCCCCCC1CCC(=O)O1 (centres undefined)	inactive	–
COc1cc(C(C)C)c2c(c1)S(=O)(=O)N(COc1cc(=O)n3cccc(OCCN4CCCCC4)c3n1)C2=O	inactive	–
CCN(CC)C(=S)SSC(=S)N(CC)CC	–	0.112 µM (active)
CCc1cccc(CC)c1N	inactive	–
CCCc1ccccc1	inactive	–
CC(C)c1nnc2ccc(-c3ocnc3-c3cc(F)ccc3F)cn12	inactive	–
CC(C)C(=O)Nc1ccc([N+](=O)[O-])c(C(F)(F)F)c1	inactive	–

Tested on: Thyroperoxidase (TPO), gene 54314
Experiment: CCTE_Simmons_AUR_rTPO: CCTE's Amplex UltraRed Assay for Thyroperoxidase (TPO) Inhibition, Simmons Lab (AID 2283662);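 for AC50: potency for loss of signal meaning inhibition of peroxidase activity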
Method in brief: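 Endpoint is decreased Amplex UltraRed fluorescence after a 30-min, 37C reaction of rat thyroid microsomes with 300 uM H2O2. Eight test concentrations (5 nM–87.5 uM final) in 0.5% DMSO, three biological replicates each.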

Compound	AC50	outcome
NC(=O)N(O)[C@@H]1COc2cc(OCc3ccccc3)ccc21	1.29 µM (active)	–
O=S1(=O)CCCO1	–	inactive
Cn1cc[nH]c1=S	0.0542 µM (active)	–
c1ccc2cc3ccccc3cc2c1	10.6 µM (active)	–
C=CCc1cc(S(=O)(=O)c2ccc(O)c(CC=C)c2)ccc1O	14.6 µM (active)	–
Cc1cccc(O)c1C	17.3 µM (active)	–
C[C@@H](Oc1ccc(CNC(=O)c2cccnc2Oc2ccc3c(c2)OCO3)c(F)c1)C(=O)O	22.2 µM (active)	–

Tested on: not listed separately
Experiment: CCTE_Simmons_CellTiterGLO_HEK293T: Viability Assessment in CCTE's Assays for Thyroperoxidase (TPO) Inhibition, Simmons Lab (AID 2283665);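 for AC50: cells exposed to compound for 24 h before readout; actives reduce ATP signal below DMSO vehicle meaning cytotoxicity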
Method in brief: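 HEK293T cells in DMEM with 1% FBS were dosed with 8 concentrations (5 nM–87.5 uM final, 0.5% DMSO) for 24 hr at 37C; ATP content was read by CellTiter-Glo luminescence, loss-of-signal versus DMSO, three biological replicates.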

Compound	outcome	AC50
NC(=O)N(O)[C@@H]1COc2cc(OCc3ccccc3)ccc21	inactive	–
Cn1cc[nH]c1=S	inactive	–
c1ccc2cc3ccccc3cc2c1	inactive	–
C=CCc1cc(S(=O)(=O)c2ccc(O)c(CC=C)c2)ccc1O	–	79.5 µM (active)
Cc1cccc(O)c1C	inactive	–
C[C@@H](Oc1ccc(CNC(=O)c2cccnc2Oc2ccc3c(c2)OCO3)c(F)c1)C(=O)O	inactive	–

Tested on: not listed separately
Experiment: Tanguay_ZF_120hpf_TR_legacy: (Legacy) Oregon State University Tanguay Lab 120 Hour Post-fertilization zebrafish Assay for Touch Response (AID 2283667)
Method in brief: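 5D WT embryos; static exposure to 120 hpf, 28C, sealed/dark; DMSO 0.64% v/v final. TR scored present/absent; dead embryos excluded. Pos ctrl 5uM trimethyltin chloride.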

Compound	outcome	AC50
CCCCOC(=O)c1ccccc1	inactive	–
O=C(O)c1cccc(C[C@@H]2COc3ccc(OCc4nc5cc(F)ccc5s4)cc3[C@@H]2O)c1	inactive	–
COCc1nnc(-c2ccc[n+]([O-])c2)n1-c1c(Cl)c(Cl)cc2[nH]c(=O)c(=O)[nH]c12	inactive	–
CCCCC(CC)C(=O)OCCOCCOCCOC(=O)C(CC)CCCC (centres undefined)	inactive	–
OCc1ccccc1	inactive	–
CCOc1ccc2[nH]cc(C(=O)NCc3ccccc3)c(=O)c2n1	inactive	–
Cc1nccn1-c1ccc(Sc2cccc(C3(C(N)=O)CCOCC3)c2)cc1	inactive	–
NC(=O)N(O)[C@@H]1COc2cc(OCc3ccccc3)ccc21	inactive	–
O=S1(=O)CCCO1	inactive	–
CCCCCCCCCC	inactive	–
O=c1[nH]cnc2c1ncn2[C@H]1CC[C@@H](CO)O1	inactive	–
CCCCN1C(=O)[C@@H]([C@H](O)C2CCCCC2)NC(=O)C12CCN(Cc1ccc(Oc3ccc(C(=O)O)cc3)cc1)CC2	inactive	–
O=S(=O)(O)c1ccc(N=Nc2c(O)ccc3cc(S(=O)(=O)O)ccc23)cc1	inactive	–
c1ccc(C(O[C@@H]2CCCN(CCc3ccc4c(c3)OCO4)C2)c2ccccc2)cc1	–	53.6 µM (active)
CCCCCCCC/C=C\CCCCCCCC(=O)OC[C@@H](O)[C@H]1OC[C@H](O)[C@H]1O	inactive	–
c1ccc2cc3ccccc3cc2c1	inactive	–

Compound	outcome	AC50
Cc1nc(-c2ccccn2)ncc1C(=O)Nn1cc(C)c2cc(F)ccc21	inactive	–
OC(Cn1cncn1)(Cn1cncn1)c1ccc(F)cc1F	inactive	–
COc1cc2c(c(OC)c1OC)-c1ccc(OC)c(=O)cc1[C@@H](NC(C)=O)CC2	–	13.3 µM (active)
C=CCc1cc(S(=O)(=O)c2ccc(O)c(CC=C)c2)ccc1O	inactive	–
CC[C@H](C)C(=O)O[C@H]1C[C@H](O)C=C2C=C[C@H](C)[C@H](CC[C@@H](O)C[C@@H](O)CC(=O)O)[C@H]21	inactive	–
CCCCCCCC1CCC(=O)O1 (centres undefined)	inactive	–
COc1cc(C(C)C)c2c(c1)S(=O)(=O)N(COc1cc(=O)n3cccc(OCCN4CCCCC4)c3n1)C2=O	inactive	–
OC[C@H]1O[C@@H]2O[C@H]3[C@H](O)[C@@H](O)[C@@H](O[C@H]4[C@H](O)[C@@H](O)[C@@H](O[C@H]5[C@H](O)[C@@H](O)[C@@H](O[C@H]6[C@H](O)[C@@H](O)[C@@H](O[C@H]7[C@H](O)[C@@H](O)[C@@H](O[C@H]1[C@H](O)[C@H]2O)O[C@@H]7CO)O[C@@H]6CO)O[C@@H]5CO)O[C@@H]4CO)O[C@@H]3CO	inactive	–
CCN(CC)C(=S)SSC(=S)N(CC)CC	–	2.17 µM (active)
CCc1cccc(CC)c1N	inactive	–
CCCCCCOC(=O)CC(CC(=O)OCCCCCC)(OC(=O)CCC)C(=O)OCCCCCC	inactive	–
c1ccc2c(c1)-c1cccc3c1c-2cc1ccccc13	inactive	–
CCCc1ccccc1	inactive	–
CC(C)c1nnc2ccc(-c3ocnc3-c3cc(F)ccc3F)cn12	inactive	–
CC(C)C(=O)Nc1ccc([N+](=O)[O-])c(C(F)(F)F)c1	inactive	–
C[C@@H](Oc1ccc(CNC(=O)c2cccnc2Oc2ccc3c(c2)OCO3)c(F)c1)C(=O)O	inactive	–
